Source: PubChem BioAssay AID1851 (National Center for Advancing Translational Sciences (NCATS), 2009)
Out of some 16,000 compounds screened, about 2,600 (16%) were called active. Roughly 20% stayed inconclusive and do not appear here. The call rests on the fitted dose curve; in most records, active means well fitted curve in the direction sought with a large enough effect; inconclusive means small, poorly fitted or top-dose-only effect, or effect the other way; inactive means no such curve, though single readings can be large or run the other way. These entries were drawn from the full list. Some compounds were tested as several samples or in several runs, with calls that do not always agree.

These compounds were tested against Cytochrome P450 2D6 (Homo sapiens) (UniProt P10635) (assay: Cytochrome panel assay with activity outcomes). Conditions: recombinant CYP, pro-luciferin dealkylation, luminescence, p450-cyp2d6; series mostly up to 57.1 µM; activity, negative = inhibition: at the top concentration.
On the % scale 0 is the no-effect control and ±100 the full control effect.

Sequence of Cytochrome P450 2D6 (Homo sapiens) (P10635 whole entry, looked up): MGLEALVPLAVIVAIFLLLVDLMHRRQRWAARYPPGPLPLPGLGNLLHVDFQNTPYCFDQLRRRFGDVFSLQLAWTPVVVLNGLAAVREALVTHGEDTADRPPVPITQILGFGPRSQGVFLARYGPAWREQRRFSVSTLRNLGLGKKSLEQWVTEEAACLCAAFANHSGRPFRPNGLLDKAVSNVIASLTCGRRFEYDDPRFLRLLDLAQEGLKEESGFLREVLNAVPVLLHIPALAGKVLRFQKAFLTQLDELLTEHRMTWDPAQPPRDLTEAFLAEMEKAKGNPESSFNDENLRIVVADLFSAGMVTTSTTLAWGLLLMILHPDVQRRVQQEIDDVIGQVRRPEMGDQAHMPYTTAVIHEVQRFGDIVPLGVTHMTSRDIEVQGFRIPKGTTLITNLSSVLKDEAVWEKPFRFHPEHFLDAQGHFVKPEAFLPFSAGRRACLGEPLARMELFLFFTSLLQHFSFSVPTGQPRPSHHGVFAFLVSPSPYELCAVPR

| SMILES | activity, negative = inhibition | AC50 |
| --- | --- | --- |
| O=C(O)c1cc(S(=O)(=O)NCC2CCCO2)ccc1Cl (stereo not drawn) | 7.8% (inactive) | – |
| CCOC(=O)CC(=O)CSc1nc(-c2ccccc2)cc(-c2ccc(Cl)cc2)c1C#N | 9.93% (inactive) | – |
| CC(=O)N=c1sc(S(N)(=O)=O)nn1C | -0.218% [at 25.6 µM] (inactive) | – |
| Cc1ccc(C(=O)COC(=O)c2ccc3c(c2)C(=O)N(c2cccc4ncccc24)C3=O)cc1C | 7.13% (inactive) | – |
| O=C1[C@H]2[C@H]3[C@H](O)[C@H](O)C/C(=N/OC[C@@H](O)COCc4ccco4)[C@@H]3CC[C@@H]2C(=O)N1Cc1ccc2c(c1)OCO2 | 0.398% [at 11.4 µM] (inactive) | – |
| COc1ccc(NC(=O)N2CCCC3(CCN(C(=O)c4cc(C(F)(F)F)cc(C(F)(F)F)c4)CC3)C2)cc1 | 3.95% (inactive) | – |
| COc1cc(/C=C/C(=O)N2CCN(CC(O)COc3ccccc3)CC2)cc(OC)c1OC (stereo not drawn) | -5.83% (inactive) | – |
| O=C(Cc1ccccc1)Nc1nc(=O)c2ccccc2s1 | -7.22% (inactive) | – |
| O=P(Cc1cc[n+]([O-])cc1)(c1ccccc1)c1ccccc1 | 10.1% (inactive) | – |
| CC[C@@H]1CC(=O)N(SC[C@H](N)C(=O)O)C1=O | 7.85% [at 11.4 µM] (inactive) | – |
| O=C(COC(=O)c1cnccn1)NCc1ccccc1 | -13.3% (inactive) | – |
| Cc1noc(C)c1-c1cncnc1N(C)Cc1ccco1 | -10.5% (inactive) | – |
| Cn1c(=O)c(-c2cccc(C#N)c2)nc2cnc(Oc3ccccc3)nc21 | – | inactive |
| Cc1ccn2c(NC(=O)c3ccccc3)c(-c3cccs3)nc2c1 | -21.6% (inactive) | – |
| COCCNC(=O)c1ccc2c(c1)ncn2-c1ccc(F)c(F)c1 | 3.19% (inactive) | – |
| COC(=O)N1CCC2(CCN(C(=O)NC(C)C)CC2)CC1 | -13.5% (inactive) | – |
| COc1cc([C@H](O)C(=O)O)ccc1O | 3.7% (inactive) | – |
| C/C(N)=C(/C#N)C(=O)CSc1nnc(COc2cc(C)ccc2C)o1 | – | inactive |
| Cc1cccc(Nc2ccccc2C(=O)OCC(=O)N(C)C2CCS(=O)(=O)C2)c1C (stereo not drawn) | -27.8% (inactive) | – |
| CCCOc1ccc(Cn2c(C)nc([N+](=O)[O-])c2SCC(O)COC)cc1[N+](=O)[O-] (stereo not drawn) | – | 12.6 µM (active) |
| CC(C)Cn1cnc2c(Sc3c([N+](=O)[O-])ncn3C)nc(N)nc21 | 8.92% [at 11.4 µM] (inactive) | – |
| CC(C)C(NS(=O)(=O)c1cccs1)C(=O)NCCN1CCN(c2ccccc2)CC1 (stereo not drawn) | – | 14.1 µM (active) |
| C[N+](C)(C)c1nc(N)nc2c1ncn2[C@H]1O[C@@H](CO)[C@@H](O)[C@H]1O | 6.01% [at 11.4 µM] (inactive) | – |
| O=C(N/N=C/c1ccc(Cl)cc1)Nc1ccccc1 | 2.13% (inactive) | – |
| COC(=O)C/C=C\[C@@H](C)[C@@H]1C=C[C@H](OC(C)=O)[C@H](COC(C)=O)O1 | 13.8% [at 11.4 µM] (inactive) | – |

| SMILES | activity, negative = inhibition | AC50 |
| --- | --- | --- |
| CCN(CC)c1ccc(N2C(=O)/C(=C/c3cccnc3)SC2=S)cc1 | 20.9% (inactive) | – |
| COc1ccc(-c2nc3cnc(Nc4cccc(OC)c4)nc3n(Cc3cccs3)c2=O)cc1 | 4.57% (inactive) | – |
| O=C(CCOc1ccccc1)Nc1ccccc1 | 21.3% (inactive) | – |
| Cc1ccc(Nc2c([N+](=O)[O-])ccc3c2=NC2(CCCCC2)N=3)cc1 | – | 25.1 µM (active) |
| Cc1ccccc1-c1cc(NCc2cccnc2)ncn1 | -18.7% (inactive) | – |
| N#CCCn1c(=O)c(-c2ccc(Cl)cc2)nc2cnc(N3CCOCC3)nc21 | 7.8% (inactive) | – |
| COC(=O)c1cc(C#N)c(NCc2ccc(Cl)cc2Cl)nc1C | 3.04% (inactive) | – |
| Oc1c(Br)cc(Br)cc1CN(Cc1cc(Br)cc(Br)c1O)C1CCCCC1 | – | 0.251 µM (active) |
| CC1CCN(c2ccc(NC(=S)NC(=O)c3ccco3)cc2)CC1 | -0.336% (inactive) | – |
| N#Cc1ccc(C(c2nnnn2Cc2ccccc2)N2CCCC2)cc1 (stereo not drawn) | – | 7.94 µM (active) |
| COc1cccc(-c2nc(NCCc3c[nH]c4ccc(OC)cc34)c3ccccc3n2)c1 | – | 20 µM (active) |
| C[C@H](N)C(=O)O | 9.23% (inactive) | – |
| O=C(Nc1cccc(-c2cn3cccnc3n2)c1)c1ccco1 | -3.97% (inactive) | – |
| O=c1[nH]c2[nH]c(=S)[nH]c(=S)c2[nH]1 | -8.17% [at 11.4 µM] (inactive) | – |
| O=C(O)C1CCN(c2ncccn2)CC1 | 14.6% (inactive) | – |
| N#Cc1ccc(CN2CC[C@@]3(CCCN(C(=O)c4cc(C(F)(F)F)cc(C(F)(F)F)c4)C3)C2)cc1 | -5.62% (inactive) | – |
| COc1ccc(NC(=O)N2CC[C@@]3(CCCN(C(=O)c4c(C)noc4C)C3)C2)cc1 | 18.1% (inactive) | – |
| Cc1nc2ncnn2c(C)c1CCC(=O)Nc1ccc(S(=O)(=O)N2CCCCCC2)cc1 | -10.7% (inactive) | – |
| O=C(COc1ccc2ccccc2c1)Nc1ccc(Cc2ccncc2)cc1 | – | 0.355 µM (active) |
| CCCCNC(=O)CCn1c(=S)[nH]c2cc3c(cc2c1=O)OCO3 | -7.86% (inactive) | – |
| C/C(CCN1CCCc2nc(C)c(C)cc21)=N\OC[C@@H](O)[C@@H]1O[C@@H]2OC(C)(C)O[C@@H]2[C@H]1O | 1.91% [at 11.4 µM] (inactive) | – |
| c1ccc2c(c1)C(=Nc1ccc(N=C3c4ccccc4-c4ccccc43)cc1)c1ccccc1-2 | -8.16% [at 11.4 µM] (inactive) | – |
| Cc1nonc1NC(=O)OCCN1CCOC1=O | -3.81% (inactive) | – |
| Cc1cccc(NC(=O)C2(c3ccccc3)CC2(Cl)Cl)c1 (stereo not drawn) | – | 17.8 µM (active) |
| CC(C)NC(=O)N1CCCC2(CCN(S(=O)(=O)c3ccccc3)CC2)C1 | – | 0.316 µM (active) |

| SMILES | activity, negative = inhibition | AC50 |
| --- | --- | --- |
| CC(C)(C)c1ccc(O)c(CN(Cc2c(O)ccc3ccccc23)C2CCCCC2)c1 | – | 0.794 µM (active) |
| CO[C@@H]1COC(=O)CC=C[C@@H](C)[C@@H]2C=C[C@H](O)[C@@H](COC(=O)C/C=C\[C@H]1C)O2 | 13% [at 11.4 µM] (inactive) | – |
| N[C@@H](Cn1cc(I)c(=O)n(Cc2ccc(C(=O)O)cc2)c1=O)C(=O)O | – | 2.51 µM (active) |
| O=C(Cc1ccccc1)N/N=C\c1ccc(Br)o1 | 9.59% (inactive) | – |
| O=C(Nc1ccc(Cl)cc1C(F)(F)F)c1ccc(Cl)cc1 | – | 0.282 µM (active) |
| Cc1ccc(S(=O)(=O)Oc2ccc(/C=C(/NC(=O)c3ccccc3)C(=O)Nc3ccccc3)cc2)cc1 | 23.4% (inactive) | – |
| N/C(=N\OC(=O)c1cc(-c2ccccc2)nc2ccccc12)c1ccc(Cl)cc1 | -8.2% (inactive) | – |
| COc1cccc(OC)c1OCCNC[C@@H]1COc2ccccc2O1 | – | 251 nM (active) and inactive |
| COCCn1c(=O)c(-c2cn(C)c3ccccc23)nc2cncnc21 | -5.12% (inactive) | – |
| CCCCCc1nc2c(=O)[nH]c3ccccc3c2o1 | -9.54% (inactive) | – |
| O=C(N/N=C1\CCCc2ccccc21)c1ccc([N+](=O)[O-])cc1Cl | 3.67% (inactive) | – |
| Cc1ccc(-n2c3c(c(=O)[nH]c2=O)C(NS(=O)(=O)c2ccc(C)cc2)(C(F)(F)F)C(=O)N3)cc1 (stereo not drawn) | -0.859% (inactive) | – |
| COc1cccc(Cn2c(=O)c(-c3cccc(C#N)c3)nc3cnc(Nc4ccccc4)nc32)c1 | 0.752% (inactive) | – |
| CCOC(=O)C(C)(C)[C@H](O)C(C)C | 10.9% [at 11.4 µM] (inactive) | – |
| Cc1cccc(CNc2ncncc2-c2ccccc2C)c1 | – | 3.98 µM (active) |
| COc1ccc(-c2cc(C(=O)O)c3c(C)nn(-c4ccccn4)c3n2)cc1 | 2.51% (inactive) | – |
| CCCCOC(=O)CSc1nnc(-c2cc(OC)c(OC)c(OC)c2)o1 | -2.6% (inactive) | – |
| O=C(Nc1cccn2ncnc12)c1ccc(Cl)cc1Cl | 2.48% (inactive) | – |
| CCn1nc2cc(C(=O)NCC34CC5CC(CC(C5)C3)C4)ccc2c1OC | 10.9% (inactive) | – |
| CN1CCCC2(CCN(C(=O)c3cccn3C)CC2)C1 | 1.2% (inactive) | – |
| Cn1c(=O)c2c(ncn2CN2CCN(Cn3cnc4c3c(=O)n(C)c(=O)n4C)CC2)n(C)c1=O | -3.86% [at 11.4 µM] (inactive) | – |
| CCOC(=O)CSc1cc(=O)n(C)c2cc(Cl)ccc12 | -1.96% (inactive) | – |
| c1ccc(CCSc2nccn2-c2ccccc2)cc1 | – | 1.41 µM (active) |
| NCCCCN | 0.962% (inactive) | – |
| COc1ccc(N(CC(=O)NCc2cccc(OC)c2)S(=O)(=O)c2c(C)noc2C)cc1 | – | 14.1 µM (active) |

| SMILES | activity, negative = inhibition | AC50 |
| --- | --- | --- |
| Cn1ncc(Cl)c1C(=O)Nc1cccnc1 | -14.2% (inactive) | – |
| CN(C)Cc1ccccc1-c1ccc2ncnc(N(C)Cc3ccco3)c2c1 | – | 2 µM (active) |
| Cc1ccc(CSc2nc3c(c(SCC(=O)O)n2)CCCC3)cc1 | 22.3% (inactive) | – |
| CC(=O)Nc1ccc(OCC(O)Cn2c3ccccc3c3ccccc32)c(C)c1 (stereo not drawn) | – | 14.1 µM (active) |
| Cc1ccc(-n2c(N)c(C(=O)NCc3ccco3)sc2=S)cc1 | -9.85% (inactive) | – |
| NC(=O)NC(=O)[C@H]1CCCC[C@@H]1C(=O)O | -4.03% [at 11.4 µM] (inactive) | – |
| COc1ccc(C2C(C(=O)N3CCOCC3)CCC(=O)N2c2ccc(OC)cc2)cc1 (stereo not drawn) | 8.66% (inactive) | – |
| CCOC(=O)C1(C(=O)O)NC(=O)CC1c1ccccc1 (stereo not drawn) | -5.68% (inactive) | – |
| O=C(Nc1cccnc1)C1COc2ccccc2O1 (stereo not drawn) | -8.2% (inactive) | – |
| CCCCOC(=O)Nc1nc2ccccc2s1 | -9.05% (inactive) | – |
| COCCNc1ncncc1-c1c(C)noc1C | 4.62% (inactive) | – |
| Fc1ccc2c(c1)C1C=CCC1C(c1cc3c(cc1Br)OCO3)N2 (stereo not drawn) | -28.2% (inactive) | – |
| CCCCC[C@H](O)c1cccc(OCc2ccc3ccccc3n2)c1 | -20.4% (inactive) | – |
| CC(=O)NS(=O)(=O)c1ccc(NC(=O)NC2CCCCC2)cc1 | -8.87% (inactive) | – |
| Cc1cccc(/C=N\Nc2cn[nH]c(=O)c2Cl)c1 | -13% (inactive) | – |
| CSc1nc(Sc2cccc(Cl)c2)c2ccccc2n1 | -0.0132% (inactive) | – |
| Cn1c(=O)c2c(ncn2C[C@@H](O)CO)n(C)c1=O | 0.0743% [at 25.6 µM] (inactive) | – |
| Cc1cccc(C)c1NC(=O)CS(=O)CC(=O)NCCCc1ccccc1 (stereo not drawn) | -1.79% (inactive) | – |
| O=C(Nc1cc(-c2nc3ccccc3s2)ccc1Cl)c1ccc2c(c1)OCO2 | – | inactive |
| COc1ccc2[nH]cc(C=O)c2c1 | -3.89% (inactive) | – |
| CC(=O)Nc1ccc(Nc2ncnc3c2cnn3-c2ccccc2)cc1 | – | inactive |
| CCc1c(O)nc2sc3ccccc3n2c1=O | -4.92% (inactive) | – |
| N#Cc1cccc(-c2nccc(NCc3ccccc3)n2)c1 | – | 7.94 µM (active) |
